In paper PMC4336329 (PLoS ONE, 2015):
Among all 310,000 compounds or so, about 14,000 (4.5%) showed an effect of 50% or more. Effects have a minus sign here. This excerpt belongs to a sample that is enriched for strong results.

What follows are compounds tested against human ether-à-go-go-related gene (hERG) potassium channel (human, UniProt Q12809) (assay: primary screen, population patch clamp on CHO cells stably expressing hERG; higher = less effect of the substance).
Description: Briefly, Chinese hamster ovary (CHO) cells stably expressing the hERG channel were dislodged from tissue culture flasks and dispensed into PPC plates. […] During the recording, background leak currents were estimated by a 100 ms step to -80 mV from an initial holding potential of -70 mV and subtracted from the subsequent current measurement. The campaign was conducted in two phases using slight differences in recording protocol. In the first phase, the initial voltage pulse used a 100 ms step to -30 mV from a holding potential of -70 mV, a 2 s conditioning step to +25 mV, and a 2 s test step to -30 mV. During the second phase of the screen, the potential during the conditioning step was raised to +45 mV. In both phases of the campaign, a secondary voltage pulse was applied using the same parameters as the second phase initial pulse. The initial and secondary pulses were applied in the absence of compound, and upon application of 1 μM and 10 μM test concentrations. […]
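Also: peak tail current of the secondary pulse compared with the same well before compound.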

human ether-à-go-go-related gene (hERG) potassium channel, sequence (Q12809 whole entry, looked up): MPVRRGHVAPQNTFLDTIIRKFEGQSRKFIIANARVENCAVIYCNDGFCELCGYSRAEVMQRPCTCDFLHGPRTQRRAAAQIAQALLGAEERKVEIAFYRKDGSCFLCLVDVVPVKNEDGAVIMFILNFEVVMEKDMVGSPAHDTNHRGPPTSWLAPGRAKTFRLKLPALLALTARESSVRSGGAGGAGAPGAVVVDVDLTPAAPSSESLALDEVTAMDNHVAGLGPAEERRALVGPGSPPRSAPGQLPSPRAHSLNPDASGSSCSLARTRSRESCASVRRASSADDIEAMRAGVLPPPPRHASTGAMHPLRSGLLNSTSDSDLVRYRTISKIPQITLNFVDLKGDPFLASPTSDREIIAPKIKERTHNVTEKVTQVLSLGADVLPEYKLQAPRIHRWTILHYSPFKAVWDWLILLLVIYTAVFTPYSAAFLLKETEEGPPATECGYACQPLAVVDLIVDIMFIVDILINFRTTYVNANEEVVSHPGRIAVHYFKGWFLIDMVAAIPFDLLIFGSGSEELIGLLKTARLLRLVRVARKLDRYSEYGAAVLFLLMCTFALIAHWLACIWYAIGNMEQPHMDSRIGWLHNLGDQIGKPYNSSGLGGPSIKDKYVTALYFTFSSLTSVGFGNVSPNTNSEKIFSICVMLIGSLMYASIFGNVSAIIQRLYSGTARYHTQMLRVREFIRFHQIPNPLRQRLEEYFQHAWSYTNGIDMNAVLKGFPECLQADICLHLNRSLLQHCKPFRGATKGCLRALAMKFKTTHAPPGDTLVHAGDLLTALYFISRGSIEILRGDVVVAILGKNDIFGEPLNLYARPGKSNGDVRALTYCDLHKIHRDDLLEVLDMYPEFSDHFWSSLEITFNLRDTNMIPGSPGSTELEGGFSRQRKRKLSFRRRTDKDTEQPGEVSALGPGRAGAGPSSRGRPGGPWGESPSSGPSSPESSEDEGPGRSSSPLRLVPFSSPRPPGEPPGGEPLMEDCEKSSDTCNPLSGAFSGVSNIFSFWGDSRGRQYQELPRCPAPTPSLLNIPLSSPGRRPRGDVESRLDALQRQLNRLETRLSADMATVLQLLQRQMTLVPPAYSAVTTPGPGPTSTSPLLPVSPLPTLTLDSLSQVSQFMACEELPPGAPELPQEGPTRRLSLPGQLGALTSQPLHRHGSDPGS

SMILES	hERG current change (%, negative = inhibition) at 10uM [%]
O=C(Nc1cccc(C(F)(F)F)c1)c1c(O)c2ccccc2[nH]c1=O	16
O=C(NCCCN1CCOCC1)c1cc(S(=O)(=O)N2CCN(c3ccccc3)CC2)ccc1Cl	-76.6
Cc1[nH]n(-c2ccccc2)c(=O)c1C=NCc1ccncc1	-58.1
COc1cc(/C=N/NC(=O)c2cc(-c3ccccc3)nc3ccccc23)ccc1O	6.54
CCN(Cc1ccccc1)C(=O)c1ccc(CS(=O)c2ccccc2C)o1 (stereo not shown)	-43.9
O=C(c1cccc(S(=O)(=O)N2CCOCC2)c1)N1CCN(C/C=C/c2ccccc2)CC1	-46.3
C/C(=N\Nc1nc(-c2ccccn2)nc2ccccc12)c1ccc(F)cc1	11
CCOC(=O)N1C2=NC(C(=O)OC)=C(C(=O)OC)[C@@H]3N(C)c4ccc(OC)cc4[C@]23C[C@H]1C(=O)OC	6.52
Cc1onc(-c2c(F)cccc2Cl)c1C(=O)NCc1cccs1	-21.2
CCCCCCn1c(=O)[nH]c2c(c1=O)CCC2	-3.06
CCCCCC(=O)Nc1cc(N(C)C)nc2ccccc12	-74.9
O=C(COC(=O)CCSc1ccccc1Cl)NCc1ccco1	6.44
CC(C)CCN1CCN(Cc2cccc(-n3cccn3)c2)CC1CCO (stereo not shown)	-57.6
Fc1ccccc1-c1nc(N2CCCCC2)c2ccccc2n1	-1.61
O=C(O)/C(=C\c1ccc2ccccc2c1)c1cccc2ccccc12	6.53
CCOC(=O)C1CCN(C(=O)c2sc3nc(C)nc(N4CCC(C)CC4)c3c2C)CC1	-52.7
Cc1sc2ncnc(SCC(=O)Nc3ccc(CN4CCCC4)cc3)c2c1C	-72.6
Cc1cc(C)nc(/N=C(\N)Nc2cccc(OCc3ccccc3)c2)n1	-74.1
Cn1c(=O)c(C(=O)COC(=O)c2cc(C3CC3)nc3ccccc23)c(N)n(Cc2ccccc2)c1=O	13.8
COC(=O)C1=C(N)Oc2cc(C)[nH]c(=O)c2C1c1ccccc1OC (stereo not shown)	9.48

SMILES	hERG current change (%, negative = inhibition) at 10uM [%]
CN1CCN(C(=O)c2cnn3c2NC(c2ccccc2)CC3C(F)(F)F)CC1 (stereo not shown)	17.1
Cc1ccccc1-c1nnn(CC(=O)N2CCN(C(=O)c3ccco3)CC2)n1	-40.1
O=C(Nc1ccccc1)c1ccc[n+](Cc2ccc([N+](=O)[O-])cc2)c1.[Br-]	-4.25
COc1ccc(N2CCN(C(=O)C3CCCN(S(=O)(=O)c4ccc(C)cc4)C3)CC2)cc1 (stereo not shown)	-53.4
O=[N+]([O-])c1cccc(S(=O)(=O)Nc2ccc(Cc3ccncc3)cc2)c1	-72.2
CC1(C)CC(=O)C2=C(C1)N(Cc1ccc(F)cc1)C(=O)C2(NC(=O)c1cccnc1)C(F)(F)F (stereo not shown)	-5.55
CC1CC(c2ccccc2)n2nc(NC(=O)c3cccs3)nc2N1 (stereo not shown)	16.6
CSCc1ccc(C(=O)N2CCCC(Nc3ccc(F)cc3)C2)o1 (stereo not shown)	-18.7
COc1cc(CNC2CCCCCCC2)c(Br)cc1OCCO.Cl	7
CCOC(=O)N1CCC(NC(=O)c2oc3c(C)c(C)ccc3c2C)CC1	-32.2
Cc1ccc(OCCC(=O)Nc2ccc(F)c(F)c2)cc1	-5.62
COc1ccc(NC(=O)C2CCCN2S(=O)(=O)c2ccc3c(c2)CCC(=O)N3)c(OC)c1 (stereo not shown)	-16.8
Cc1ccc(-c2n[nH]c(=O)c3ccccc23)cc1S(=O)(=O)NC(C)(C)C	13.6
COc1cc(CNc2ccc3c(c2)CCC3)cc(OC)c1O	12.2
Cc1ccc(N(CC(O)CON=C2c3ccccc3-c3ccccc32)S(C)(=O)=O)cc1 (stereo not shown)	15.5
O=C(CC(c1ccccc1)c1ccccc1)NCCOCc1ccccc1	-12.6
CC1Cc2ccccc2N1C(=O)c1ccc(Br)o1 (stereo not shown)	-13.1
O=C(Cc1ccc(F)cc1)N1CCN(c2ccc(F)cc2)CC1	0.483
CCOC(=O)c1c(C=O)c(C)n(Cc2ccc(Cl)cc2)c1C	-18.8
Cc1cc(C)nc(OC(C(=O)O)C(OCC(C)C)(c2ccccc2)c2ccccc2)n1 (stereo not shown)	17.8
